Assay results as given in PubChem BioAssay (NCATS).
Inconclusive results are not listed. The source made the active and inactive calls. Calls come from the whole dose curve; as a rule, active = well fitted curve in the direction sought with a large enough effect; inconclusive = small, poorly fitted or top-dose-only effect, or another doubt; inactive = no such curve, though single readings can be large; an effect the other way counts as inactive or inconclusive.

experiment: qHTS of Nrf2 Activators: LOPAC Validation (AID 624149); conditions: Nrf2/ARE reporter cell assay; series mostly up to 46.1 µM; activation: at the top concentration; note: 0% is about no effect
Method in brief: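 AREc32 cells carrying an ARE-driven firefly luciferase were grown overnight in OPTI-MEM with 5% FBS, then exposed to compounds for 24 hr at 37 deg C. Luciferase signal was read after 30 min with Steady-Glo at RT.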

SMILES	activation	outcome
NCC(O)c1ccc(O)cc1 (stereo unspecified)	-1.54% (inactive)	–
NCC(CC(=O)O)c1ccc(Cl)cc1 (stereo unspecified)	-1.16% (inactive)	–
COc1ccccc1N1CCNCC1	0.796% (inactive)	–
CCCN1CCC[C@@H]2Cc3[nH]ncc3C[C@H]21	–	inactive
CCCC(C)(COC(N)=O)COC(=O)NC(C)C (stereo unspecified)	-1.78% (inactive)	–
COc1ccc(C(CN(C)C)C2(O)CCCCC2)cc1 (stereo unspecified)	-1.7% (inactive)	–
CC(O)(CS(=O)(=O)c1ccc(F)cc1)C(=O)Nc1ccc(C#N)c(C(F)(F)F)c1 (stereo unspecified)	-1.94% (inactive)	–
Cc1cccc(C)c1NC(=O)CN1CCCC1=O	-2.7% (inactive)	–
Fc1ccc(C(OCCN2CCN(CCCc3ccccc3)CC2)c2ccc(F)cc2)cc1	-0.382% (inactive)	–
Cc1ncc(CNC(=O)N(CCCl)N=O)c(N)n1	-2.41% (inactive)	–
O=c1[nH]c2ccccc2n1C1CCN(CCCC(c2ccc(F)cc2)c2ccc(F)cc2)CC1	-2.43% (inactive)	–
CC(CCc1ccccc1)NC(C)C(O)c1ccc(O)cc1 (stereo unspecified)	-1.19% (inactive)	–
CC[C@@H](CO)NC(=O)[C@@H]1C=C2c3cccc4[nH]cc(c34)C[C@H]2N(C)C1	-1.06% (inactive)	–
CNCC(O)c1ccc(O)cc1 (stereo unspecified)	-1.83% (inactive)	–
O=C1NCN(c2ccccc2)C12CCN(CC1COc3ccccc3O1)CC2 (stereo unspecified)	-1.46% (inactive)	–
CN1C[C@H](CNC(=O)OCc2ccccc2)C[C@@H]2c3cccc4c3c(cn4C)C[C@H]21	6.6% (inactive)	–

experiment: HTS Assay for Allosteric Antagonists of the Human D2 Dopamine Receptor: Hit Validation in HTRF (AID 624455); conditions: Cells stably expressing D1 dopamine receptor, inhibition mode; series mostly up to 46.1 µM; activity, negative = inhibition: at the top concentration; note: potency is the fitted concentration of half-maximal effect;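 note: stable D1 dopamine receptor cell line scored for blocking the D1 response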; for activity, negative = inhibition: % is set by controls: 0 for no effect and ±100 for the full control effect
Method in brief: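 Hits were examined in an HTRF assay using cells stably expressing the D1 dopamine receptor, scoring inhibition of the D1-mediated response. The preceding primary screen tracked calcium flux after an EC80 dopamine addition in force-coupled, inducible Hek293 Trex D2 cells.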

SMILES	activity, negative = inhibition	Potency
CC(C)=CCOc1c2occc2cc2ccc(=O)oc12	-5.39% (inactive)	–
CCC1(C2=NCCN2)Cc2ccccc2O1 (stereo unspecified)	19.4% (inactive)	–
c1ccc(C2CC2)c(OCC2=NCCN2)c1	-22.2% (inactive)	–
Cc1ccc(S(=O)(=O)N[C@@H](CCCCN)C(=O)CCl)cc1	-12.8% (inactive)	–
C=C(C)[C@H]1Cc2c(ccc3c2O[C@@H]2COc4cc(OC)c(OC)cc4[C@@H]2C3=O)O1	-0.625% (inactive)	–
Nc1ccncc1	-3.82% (inactive)	–
CC(=O)[C@H]1CC[C@H]2[C@@H]3CC[C@H]4C[C@](C)(O)CC[C@]4(C)[C@H]3CC[C@]12C	-2.18% (inactive)	–
COC[C@H]1OC(=O)c2coc3c2[C@@]1(C)C1=C(C3=O)C2CCC(=O)[C@@]2(C)C[C@H]1OC(C)=O (stereo partly specified)	-6.42% (inactive)	–
O=c1[nH]c2ccccc2n1CCCN1CCC(n2c(=O)[nH]c3cc(Cl)ccc32)CC1	1.3% (inactive)	–
NN=C(N)N	–	inactive
CC[N+](C)(C)c1cccc(O)c1	35.7% (inactive)	–
C[C@@H]1O[C@@H](O[C@H]2C[C@@H](O)[C@]3(CO)[C@H]4[C@H](O)C[C@]5(C)[C@@H](C6=CC(=O)OC6)CC[C@]5(O)[C@@H]4CC[C@]3(O)C2)[C@H](O)[C@H](O)[C@H]1O	-1.4% (inactive)	–
CC(=O)[C@H]1CC[C@H]2[C@@H]3CC[C@H]4C[C@H](O)CC[C@]4(C)[C@H]3C(=O)C[C@]12C	5.14% (inactive)	–
NCC1(CC(=O)O)CCCCC1	-10% (inactive)	–
Cc1cccc(C)c1NC1=NCCCS1	-0.248% (inactive)	–
N#CC(C#N)=Cc1ccc(O)c(O)c1	-25.9% (inactive)	–
NCC(CC(=O)O)c1ccc(Cl)cc1 (stereo unspecified)	-6.55% (inactive)	–
COc1ccccc1N1CCNCC1	-4.89% (inactive)	–
CCCC(C)(COC(N)=O)COC(=O)NC(C)C (stereo unspecified)	2.63% (inactive)	–
CC(O)(CS(=O)(=O)c1ccc(F)cc1)C(=O)Nc1ccc(C#N)c(C(F)(F)F)c1 (stereo unspecified)	1.14% (inactive)	–
c1ccc2c(c1)OCC(C1=NCCN1)O2 (stereo unspecified)	-11.9% (inactive)	–
Cc1cccc(C)c1NC(=O)CN1CCCC1=O	-1.57% (inactive)	–
Fc1ccc(C(OCCN2CCN(CCCc3ccccc3)CC2)c2ccc(F)cc2)cc1	-4.97% (inactive)	–
Cc1ncc(CNC(=O)N(CCCl)N=O)c(N)n1	1.88% (inactive)	–
O=c1[nH]c2ccccc2n1C1CCN(CCCC(c2ccc(F)cc2)c2ccc(F)cc2)CC1	12.3% (inactive)	–
CC(CCc1ccccc1)NC(C)C(O)c1ccc(O)cc1 (stereo unspecified)	5.83% (inactive)	–
CC[C@@H](CO)NC(=O)[C@@H]1C=C2c3cccc4[nH]cc(c34)C[C@H]2N(C)C1	–	5.2 nM (active)
CNCC(O)c1ccc(O)cc1 (stereo unspecified)	-12.5% (inactive)	–
O=C1NCN(c2ccccc2)C12CCN(CC1COc3ccccc3O1)CC2 (stereo unspecified)	-12.8% (inactive)	–
CN1C[C@H](CNC(=O)OCc2ccccc2)C[C@@H]2c3cccc4c3c(cn4C)C[C@H]21	-5.39% (inactive)	–
